# Measurements reported in ChEMBL document CHEMBL3988442, “University of Dundee, Small-Polar-MMV Screening Library” (2021).
# Molecular target: AMP-activated protein kinase, AMPK (Homo sapiens) (UniProt P54646+O43741+P54619+Q9UGJ0+Q9Y478+Q13131+Q9UGI9)
# Experiment: AMP-dependent Kinase enzyme assay. An in vitro enzyme assay that detects ADP turnover that is directly proportional to AMPK activity. This uses naive AMPK that is activated during the assay with MK-8722
# Type: functional
# Set-up: scale not given: direction of the effect not stated beside the values
# Details: 30 µM
row,SMILES,Percent Effect [%]
1,CCn1cnnc1CCNC(=O)CCNC(=O)c1ccccc1F,-0.474
2,Cc1ccc(-n2cc(C(=O)NCc3nnc4n3CCCCC4)nn2)cc1,5.45
3,CCC(C(=O)NCc1nc(C)cc(C(F)(F)F)n1)n1cccn1 (stereo not given),4.67
4,Cn1cnc(S(=O)(=O)N2C[C@@H]3CC[C@H](C2)N(Cc2ccccn2)C3)c1,84.4
5,CC(C)(C)C(=O)N1CCCC1c1cc(CO)[nH]n1 (stereo not given),14.4
6,O=C1NCCN(C(=O)CN2CCOC2=O)C1c1cccc(F)c1 (stereo not given),-8.21
7,NC(=O)COc1ccc(CN2CC[C@@]3(O)CCCC[C@H]3C2)cc1Cl,3.71
8,Cc1nc(N)c2ccc(C3CCCN3)nc2n1 (stereo not given),10.9
9,O=C(NCC1CCOC1)c1cc(-c2ccccc2Cl)[nH]n1 (stereo not given),2.35
10,CNC(=O)COC(=O)c1ccn(-c2ccc(Cl)c(Cl)c2)n1,1.87
11,CC(C)Cn1ncc(C(=O)NS(=O)(=O)c2ccccc2)c1C1CC1,4.86
12,CC(c1nccs1)N(C)S(=O)(=O)NCc1ccccc1 (stereo not given),-1.57
13,CC(C)Cc1cc(C(=O)N2CCC(Cc3cnn(C)c3)C2)cc(O)n1 (stereo not given),-2.83
14,CC(C)COc1cncc(N2CCCN(c3ncccn3)CC2)n1,65.1
15,CCOCCC(=O)N1CCCC(c2cc(C(F)(F)F)[nH]n2)C1 (stereo not given),0.822
16,CNC(=O)Cc1ccc(NC(=O)NCc2nc(C)sc2C)cc1,0.571
17,CC(c1ccc(F)cc1F)N1CCN(CCC(=O)O)CC1 (stereo not given),8.21
18,Cc1cc(C)c2[nH]c(C(=O)NCCN3CCOC3=O)c(C)c2c1,16.4
19,Cc1c(NC(=O)CN2CCN(C3CCCC3)C(=O)C2)cnn1C,2.4
20,Cc1cc(C)c(C#N)c(NCCSc2nncn2C)n1,-0.426

row,SMILES,Percent Effect [%]
1,COc1ccc(OC)c(C(=O)Nc2cccnc2-n2cncn2)c1,2.13
2,COc1ccc(CC2(CO)CCN(c3cc(C#N)ccn3)CC2)cc1,112
3,COCCN1CCC(NC(=O)C/C=C/c2ccc(C(C)C)cc2)CC1,-8.07
4,Cc1nccn1CCCN1CCC(c2nccn2CC2CCC2)CC1,-9.78
5,COC(=O)CC1CCCCN1CC(=O)Nc1ccc(F)cc1Cl (stereo not given),8.66
6,CC(C)[C@@H]1CN(C(=O)CN(C)Cc2ccccc2)C[C@H]1C(=O)O,2.94
7,Cn1cc(CN2CCOC(c3cccc(-c4cncnc4)n3)C2)cn1 (stereo not given),11.3
8,Nc1ncnc2nc(C3CCCCN3)ccc12 (stereo not given),15.5
9,O=C(NCCc1cccnc1)c1ccc2nccn2c1,0.0619
10,O=C(NCCn1ccnc1-c1cc2n(n1)CCNC2)c1ccncc1,1.13
11,CCc1cc(N2CCC(NCCc3ccccc3F)CC2)nc(C)n1,1.26
12,O=C(CCn1ccnc1)N1CC[C@H](Oc2cccc(F)c2)[C@@H](O)CC1,-2.81
13,COc1ccc2c(c1)CCCC2CC(=O)NCC(C)(C)C(=O)O (stereo not given),0.926
14,O=C(CC1CCc2ccccc21)NC1(C(=O)O)CCCC1 (stereo not given),-6.64
15,CCc1nnc2n1CCN(C(=O)C(C)Oc1cccc(C#N)c1)C2 (stereo not given),5.56
16,COc1c(C)cnc(CN2CCn3c(nnc3C3CC3)C2)c1C,8.46
17,Cc1cc(C2CCCN(Cc3noc(Cc4ccccc4)n3)C2)n[nH]1 (stereo not given),35
18,Cc1nc(CN(C)S(=O)(=O)c2ccccc2Br)no1,6.12
19,CCS(=O)(=O)NCC(=O)N1CCC(c2cc3ccccc3[nH]2)CC1,6.95
20,COc1ccc2nc(CNC(=O)C3CC4(CCNCC4)CN3C)[nH]c2c1 (stereo not given),-3.99
